Assay results published in the supplement of paper PMC6555819.

Tested on: PPARg:RXRa (NR concentration 180 nM, RXRa partner concentration 90 nM)
Experiment: PBM binding z-score (relative to random genomic background probes); higher = stronger binding; sequences stand for … in GC…GCGATTGACAGCGTAGAATGAAGG
Procedure, shortened: (§1)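 Probes were double-stranded and carried 34-nt variable regions with direct-repeat seeds, single-nucleotide variants, half-site ablations and random human genomic background sequences, printed on custom Agilent 4×180K protein-binding microarrays. Arrays were incubated 1 h with ligand-free nuclear receptor dimers in PBS pH 7.4, 2% milk, 0.02% Triton X-100, 1 mM DTT, 0.2 mg/mL BSA and 0.4 mg/ml salmon testes DNA. Antibodies against each partner (one per run) detected binding, and scanned fluorescence was regression-normalized. Binding z-scores use the random background probes as reference.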

Sequence	PBM binding z-score
AGTCAAAGTTCATCTAGGTAACGTATGATATGCT	6.95
CAAACTAGGTGAAGAGGTCAAAGTCCGCTTCCCG	8.28
CCTATTTGGTCAAGGTCACACACGCTATAGGTAC	3.07
AGAATGAGGTTGTACGTAGATCAGGGAAGAAAGT	0.188
GTACCAAGGTGAATAGGTCGTTAATGAGTAGGCG	1.38
CCTAGCAGGCCAATCTGGGTCACACAAGGCTTGA	3.08
AACTCTAGGTAAAAGTTCAGTGAATCCCGAGGAT	7.44
TTACCAAGGTGAAGGTCGTTGTTCCCTCTGTAGA	2.54
CCGACTGGTGCAGAAAGGTTACCATACCATCCGG	0.848
TCTATTAGTTGATGGGCAACCGACGAGTCCGTTT	0.0134
GCTTACGGGTCAAAGGTTATTGCATGAATAGAAT	11.3
TCTTGTAGATCAAAGGTTAAGAACGCCGAAGCCT	8.19
TCAGACAGGTGAAGGTAACTCATGTACGCAGTCG	0.954
GCTATTAGTAGAAAGGGCAACCGAATGATTCTCG	2.17
CCAGACAGGTGAAAGGTAAGTCAGTCTGGTACGC	4.52
ACTCGGAGGACAAAGGTCAGAGATACGCCAGTGA	7.66
AGAATGAGGTTACCAAAGATCAGGGCAACGCTTG	3.06
CCGACTGGGGCAAAGGTTAGCATACTCAGTACGA	10.7
ATCTCTAAGTAAAGATAGTTCAGTGAATGCAAAT	0.449
GCTATTAGTTGAAAGGGCTACCGAATGATTCTCG	0.531

Sequence	PBM binding z-score
TCTTGTCGATCAATAGAGGTTAAGAAAGTGCGCT	0.144
ATCTCTTGGTAAAAGTTCAGTGAATCCCGAGGAT	1.87
CTAACTAGGTCAAGGACAGTGAATCTCCGCACGC	8.18
AGAATGAGGTTATTAAAATCAGGGAATTGCGGTC	1.02
ACAAGCAGGCCAAGGGTCACTCAAGATTAGTCCG	8.28
GATACAGGGTCAAGGCCCGAGTACGCGTATTGAT	5.65
ACTATTAGTTGACTTAGTGCAACCGATACGACGC	0.743
CCGAGTAGGTTATGGGGCAGTCAGGCAACGGTGA	2.58
CCTACTGGGCCATTCAGAGGCCATTGATCATATG	0.541
ATCTCTGGGTAAGACTCAGTTCAGTGAAGAACGC	0.0592
TCGAGTTGGTCACGGAGGTCACACACGACGGGTA	3.18
TTACCAAGGTGAACGTCGTTGATCCCTCTGTAGA	0.984
TCATATAGGTAAAGGTGAAAGTCGAACGATATGA	4.01
CTACTAAGGTGAACAAGGTCGTTGATTACTATTC	1.47
ATCTCTAGGCAAAAGTTCAGTGAATCCCGAGGAT	5.41
CAAACTAGGTCAAGGTAAAAGTCGGTTTGTGCCA	8.27
CAAACTAGGTCAGGGTCAAAGTCGGTTTGTGCCA	9
ATATGTAGGTTACAACCGGGTCATTCAGGCTATG	5.74
AGTCAATGTTCAGGACGAGGTAACGTAAAGCACG	0.531
ATATGTAGGTTAAGGGTCATCCAGGTTGGTTCGC	12.2

Tested on: PPARg:RXRa 270nM:90nM, anti-RXR (NR concentration 270 nM, RXRa partner concentration 90 nM)
Experiment: as above
Procedure, shortened: as §1

Sequence	PBM binding z-score
AGTCAAAGTTCATCTAGGTAACGTATGATATGCT	6.52
CAAACTAGGTGAAGAGGTCAAAGTCCGCTTCCCG	7.03
CCTATTTGGTCAAGGTCACACACGCTATAGGTAC	3.58
AGAATGAGGTTGTACGTAGATCAGGGAAGAAAGT	0.124
GTACCAAGGTGAATAGGTCGTTAATGAGTAGGCG	1.71
CCTAGCAGGCCAATCTGGGTCACACAAGGCTTGA	2.68
AACTCTAGGTAAAAGTTCAGTGAATCCCGAGGAT	7.64
TTACCAAGGTGAAGGTCGTTGTTCCCTCTGTAGA	4.08
CCGACTGGTGCAGAAAGGTTACCATACCATCCGG	1.18
TCTATTAGTTGATGGGCAACCGACGAGTCCGTTT	1.55
GCTTACGGGTCAAAGGTTATTGCATGAATAGAAT	9.3
TCTTGTAGATCAAAGGTTAAGAACGCCGAAGCCT	7.86
TCAGACAGGTGAAGGTAACTCATGTACGCAGTCG	2.14
GCTATTAGTAGAAAGGGCAACCGAATGATTCTCG	3.71
CCAGACAGGTGAAAGGTAAGTCAGTCTGGTACGC	5.14
ACTCGGAGGACAAAGGTCAGAGATACGCCAGTGA	6.85
AGAATGAGGTTACCAAAGATCAGGGCAACGCTTG	3.12
CCGACTGGGGCAAAGGTTAGCATACTCAGTACGA	8.69
ATCTCTAAGTAAAGATAGTTCAGTGAATGCAAAT	0.18
GCTATTAGTTGAAAGGGCTACCGAATGATTCTCG	1.52

Sequence	PBM binding z-score
TCTTGTCGATCAATAGAGGTTAAGAAAGTGCGCT	1.76
ATCTCTTGGTAAAAGTTCAGTGAATCCCGAGGAT	4.15
CTAACTAGGTCAAGGACAGTGAATCTCCGCACGC	6.92
AGAATGAGGTTATTAAAATCAGGGAATTGCGGTC	1.43
ACAAGCAGGCCAAGGGTCACTCAAGATTAGTCCG	7.67
GATACAGGGTCAAGGCCCGAGTACGCGTATTGAT	5.62
ACTATTAGTTGACTTAGTGCAACCGATACGACGC	0.105
CCGAGTAGGTTATGGGGCAGTCAGGCAACGGTGA	3.74
CCTACTGGGCCATTCAGAGGCCATTGATCATATG	0.6
ATCTCTGGGTAAGACTCAGTTCAGTGAAGAACGC	0.276
TCGAGTTGGTCACGGAGGTCACACACGACGGGTA	3.36
TTACCAAGGTGAACGTCGTTGATCCCTCTGTAGA	1.25
TCATATAGGTAAAGGTGAAAGTCGAACGATATGA	4.55
CTACTAAGGTGAACAAGGTCGTTGATTACTATTC	1.99
ATCTCTAGGCAAAAGTTCAGTGAATCCCGAGGAT	6.14
CAAACTAGGTCAAGGTAAAAGTCGGTTTGTGCCA	7.09
CAAACTAGGTCAGGGTCAAAGTCGGTTTGTGCCA	7.43
ATATGTAGGTTACAACCGGGTCATTCAGGCTATG	5.17
AGTCAATGTTCAGGACGAGGTAACGTAAAGCACG	-0.297
ATATGTAGGTTAAGGGTCATCCAGGTTGGTTCGC	10.6
